This note sets out measurements from PubChem BioAssay (Tox21).

Assay [1] in a line: qHTS assay for identifying genotoxic compounds that show differential cytotoxicity against isogenic chicken DT40 cell lines with known DNA damage response pathways - wild type cell line (AID 743012). Note: nearly all actives have a fitted effect of over 60% in size. Note: potency is the fitted concentration of half-maximal effect. A digest of the protocol: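 First, wild type DT40 cells were plated at 300 per well and equilibrated about 0.5 h at 37 C/5% CO2. Next, compounds in DMSO were added and exposure lasted 40 h. Finally, CellTiter-Glo was added for 30 min at room temperature and luminescence recorded.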
A general note: In qHTS, concentration-response curves come from the screen itself.

Assay [2] can be described thus: qHTS assay for identifying genotoxic compounds that show differential cytotoxicity against isogenic chicken DT40 cell lines with known DNA damage response pathways - Rev3 mutant cell line (AID 743014). Note: nearly all actives have a fitted effect of over 55% in size. Note: potency is the fitted concentration of half-maximal effect.
The nature of assay [3]: qHTS assay to identify small molecule antagonists of the androgen receptor (AR) signaling pathway - cell viability counter screen (AID 743033; note: nearly all actives have a fitted effect of over 45% in size; note: potency is the fitted concentration of half-maximal effect).
Assay [4] in a line: qHTS assay to identify small molecule antagonists of the androgen receptor (AR) signaling pathway using the MDA cell line - cell viability counter screen (AID 743041; note: nearly all actives have a fitted effect of over 45% in size). A digest of the protocol: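 R1881-driven MDA-kb2 AR-luc cells, 3,000/well, were dosed with library compounds for 16 h; cell health came from CellTiter-Fluor fluorescence in the reporter wells.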
Assay [5] is described as follows: qHTS assay to identify small molecule antagonists of the thyroid receptor (TR) signaling pathway (AID 743065). Note: nearly all actives have a fitted effect of over 55% in size. Note: potency is the fitted concentration of half-maximal effect. In outline:
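Antagonism measured as loss of luciferase signal in GH3 cells stably carrying a TRE-luciferase reporter, co-treated with compound and T3 (1 nM final) for 23.5 h at 37 C. Viability was read in the same well by CellTiter-Fluor.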

Assay [6] relates to thyroid hormone receptor (rat, GH3 cells). Description: qHTS assay to identify small molecule agonists of the thyroid receptor (TR) signaling pathway (AID 743066; calls by dose curve).
The target of assay [7] is Estrogen receptor (Homo sapiens) (UniProt P03372). Kind of assay: qHTS assay to identify small molecule antagonists of the estrogen receptor alpha (ER-alpha) signaling pathway (AID 743069; active = well fitted curve in the direction sought with a large enough effect in the signal ratio in the repeat runs, not every such curve was filed as active; inconclusive = weak or mixed curves, or effect the other way; inactive = no such curve, though single readings can be large or run the other way; the % refers to the signal ratio; note: potency is the fitted concentration of half-maximal effect). In outline:
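Compound effects are measured against 17beta-estradiol stimulation in HEK293 cells with a UAS-controlled beta-lactamase reporter for ER-alpha. Exposure lasts 18 hr at 37C; LiveBLAzer B/G FRET substrate follows for 2 hr at room temperature.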

The nature of assay [8]: qHTS assay to identify small molecule antagonists of the estrogen receptor alpha (ER-alpha) signaling pathway - cell viability counter screen (AID 743074; calls by dose curve;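 note: HEK293 cells carrying ER-alpha-UAS-bla reporter stimulated with 17beta-estradiol; nearly all actives have a fitted effect of over 45% in size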; note: potency is the fitted concentration of half-maximal effect).
Assay [9] has as its target Estrogen receptor (Homo sapiens) (UniProt P03372). Kind of assay: qHTS assay to identify small molecule agonists of the estrogen receptor alpha (ER-alpha) signaling pathway (AID 743075; calls by dose curve; note: potency is the fitted concentration of half-maximal effect).
The target is the same in assay [10]. Description: qHTS assay to identify small molecule agonists of the estrogen receptor alpha (ER-alpha) signaling pathway using the BG1 cell line (AID 743079). Note: nearly all actives have a fitted effect of over 20% in size.
The nature of assay [11]: qHTS assay to identify small molecule antagonists of the estrogen receptor alpha (ER-alpha) signaling pathway using the BG1 cell line (AID 743080; calls by dose curve;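 note: BG1 cells stimulated with 17beta-estradiol alongside compound; nearly all actives have a fitted effect of over 25% in size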; note: potency is the fitted concentration of half-maximal effect). In outline:
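Seeding, 24 h rest, compound transfer from DMSO, 17beta-estradiol addition, 21.5 h incubation, CellTiter-Fluor (30 min, 37 C), then ONE-Glo (30 min, room temperature): this sequence was run on BG1-Luc-4E2 reporter cells.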

A short description of assay [12]: qHTS assay to identify small molecule antagonists of the estrogen receptor alpha (ER-alpha) signaling pathway using the BG1 cell line - cell viability counter screen (AID 743081).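 Note: compound given together with 17beta-estradiol as the ER stimulus; nearly all actives have a fitted effect of over 45% in size.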 Note: potency is the fitted concentration of half-maximal effect.
A further assay has as its target Aromatase (Homo sapiens) (UniProt P11511). Kind of assay: qHTS assay to identify aromatase inhibitors (AID 743083). Note: nearly all actives have a fitted effect of over 55% in size. Note: potency is the fitted concentration of half-maximal effect.
The nature of assay [13]: qHTS assay to identify small molecule antagonists of the glucocorticoid receptor (GR) signaling pathway - cell viability counter screen (AID 720693). Note: nearly all actives have a fitted effect of over 55% in size.
Assay [14] can be described thus: qHTS assay to identify small molecule antagonists of the thyroid receptor (TR) signaling pathway - cell viability counter screen (AID 743064). Note: nearly all actives have a fitted effect of over 50% in size. Note: potency is the fitted concentration of half-maximal effect. In outline:
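In rat pituitary GH3.TRE-Luc reporter cells co-exposed to compound and 1 nM T3 for 23.5 h, cytotoxicity was assessed with CellTiter-Fluor in the same wells, read by fluorescence.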

Assay [15] is described as follows: qHTS assay for identifying genotoxic compounds that show differential cytotoxicity against isogenic chicken DT40 cell lines with known DNA damage response pathways - Rad54/Ku70 mutant cell line (AID 743015). Note: nearly all actives have a fitted effect of over 60% in size. Note: potency is the fitted concentration of half-maximal effect.
Assay [16] addresses Androgen receptor (Homo sapiens) (UniProt P10275). Kind of assay: qHTS assay to identify small molecule antagonists of the androgen receptor (AR) signaling pathway (AID 743035; active = well fitted inhibition curve with a large enough effect in the signal ratio in the repeat runs, not every such curve was filed as active; inconclusive = weak or mixed curves, or effect the other way; inactive = no such curve, though single readings can be large or run the other way; the % refers to the signal ratio). In outline:
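Beta-lactamase FRET read (2 h RT incubation with LiveBLAzer B/G) following 16 h of compound plus R1881 treatment of AR-UAS-bla HEK293 cells, which had been pre-incubated 4 h at 37C.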

Assay [17] has the same target. Description: qHTS assay to identify small molecule agonists of the androgen receptor (AR) signaling pathway (AID 743036; active = well fitted activation curve with a large enough effect in the signal ratio in the repeat runs, with a control signal flat, not every such curve was filed as active; inconclusive = weak or mixed curves, or effect the other way; inactive = no such curve, though single readings can be large or run the other way; the % refers to the signal ratio). A digest of the protocol: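 Cell-based FRET reporter assay: HEK293 line with a UAS-beta-lactamase construct, compounds added in DMSO, 16 h exposure at 37C, then 2 h substrate step at room temperature and fluorescence intensity read.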
Assay [18] shares this target. Description: qHTS assay to identify small molecule agonists of the androgen receptor (AR) signaling pathway using the MDA cell line (AID 743040; note: nearly all actives have a fitted effect of over 20% in size). A digest of the protocol:
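After a 5 h incubation at 37C and 0% CO2, MDA-kb2 reporter cells were dosed with compounds in DMSO and kept 16 h under the same conditions. Luciferase activity was then read as luminescence with ONE-Glo.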

For assay [19] the target is unchanged. Kind of assay: qHTS assay to identify small molecule antagonists of the androgen receptor (AR) signaling pathway using the MDA cell line (AID 743042; note: nearly all actives have a fitted effect of over 55% in size). A digest of the protocol:
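Antagonist mode: compounds plus R1881 agonist added to MDA-kb2 AR-luc cells, incubated 16 h at 37C. Luciferase reporter luminescence quantified, with multiplexed CellTiter-Fluor readout for cell viability.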

Where “and” joins values, the source holds several entries; their conditions need not be identical. Equal values may be shown once. The source holds several records for some structures; these can differ, active in one and inactive in another. Calls of active or inactive are those of the source. Unless noted, calls come from the whole dose curve; as a rule, active = well fitted curve in the direction sought with a large enough effect in the repeat runs; inconclusive = weak or mixed curves; inactive = no such curve, though single readings can be large; an effect the other way counts as inactive or inconclusive.

Chain of Estrogen receptor (Homo sapiens) (P03372 whole entry, looked up): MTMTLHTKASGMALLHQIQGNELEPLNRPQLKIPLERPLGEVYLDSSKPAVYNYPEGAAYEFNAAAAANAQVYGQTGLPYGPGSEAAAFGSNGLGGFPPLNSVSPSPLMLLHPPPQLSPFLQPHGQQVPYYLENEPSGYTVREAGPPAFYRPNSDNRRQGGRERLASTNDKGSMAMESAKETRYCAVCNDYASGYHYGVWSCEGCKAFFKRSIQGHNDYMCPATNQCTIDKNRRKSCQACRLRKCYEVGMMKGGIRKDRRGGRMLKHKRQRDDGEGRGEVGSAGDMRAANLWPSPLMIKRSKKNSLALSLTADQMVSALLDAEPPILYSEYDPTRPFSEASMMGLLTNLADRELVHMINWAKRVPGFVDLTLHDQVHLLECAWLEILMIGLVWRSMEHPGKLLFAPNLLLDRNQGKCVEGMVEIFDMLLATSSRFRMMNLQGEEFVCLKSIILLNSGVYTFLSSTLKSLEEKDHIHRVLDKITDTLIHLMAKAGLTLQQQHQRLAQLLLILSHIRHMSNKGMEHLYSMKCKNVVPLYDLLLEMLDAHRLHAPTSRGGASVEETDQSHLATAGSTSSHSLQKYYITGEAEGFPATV
Chain of Aromatase (Homo sapiens) (P11511 whole entry, looked up): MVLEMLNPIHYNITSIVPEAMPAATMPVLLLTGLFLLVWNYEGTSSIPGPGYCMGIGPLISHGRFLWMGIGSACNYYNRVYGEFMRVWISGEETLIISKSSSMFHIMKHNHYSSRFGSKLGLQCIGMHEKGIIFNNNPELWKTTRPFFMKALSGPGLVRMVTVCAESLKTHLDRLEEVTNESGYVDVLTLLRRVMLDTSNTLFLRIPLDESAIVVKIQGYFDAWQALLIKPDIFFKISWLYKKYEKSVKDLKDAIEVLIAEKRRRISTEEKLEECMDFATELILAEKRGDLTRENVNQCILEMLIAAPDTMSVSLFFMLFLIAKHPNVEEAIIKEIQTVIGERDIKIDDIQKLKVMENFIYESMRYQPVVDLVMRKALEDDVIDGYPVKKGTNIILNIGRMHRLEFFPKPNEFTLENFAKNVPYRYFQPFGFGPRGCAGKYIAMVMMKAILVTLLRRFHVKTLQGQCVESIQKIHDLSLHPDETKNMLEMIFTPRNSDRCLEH
Chain of Androgen receptor (Homo sapiens) (P10275 whole entry, looked up): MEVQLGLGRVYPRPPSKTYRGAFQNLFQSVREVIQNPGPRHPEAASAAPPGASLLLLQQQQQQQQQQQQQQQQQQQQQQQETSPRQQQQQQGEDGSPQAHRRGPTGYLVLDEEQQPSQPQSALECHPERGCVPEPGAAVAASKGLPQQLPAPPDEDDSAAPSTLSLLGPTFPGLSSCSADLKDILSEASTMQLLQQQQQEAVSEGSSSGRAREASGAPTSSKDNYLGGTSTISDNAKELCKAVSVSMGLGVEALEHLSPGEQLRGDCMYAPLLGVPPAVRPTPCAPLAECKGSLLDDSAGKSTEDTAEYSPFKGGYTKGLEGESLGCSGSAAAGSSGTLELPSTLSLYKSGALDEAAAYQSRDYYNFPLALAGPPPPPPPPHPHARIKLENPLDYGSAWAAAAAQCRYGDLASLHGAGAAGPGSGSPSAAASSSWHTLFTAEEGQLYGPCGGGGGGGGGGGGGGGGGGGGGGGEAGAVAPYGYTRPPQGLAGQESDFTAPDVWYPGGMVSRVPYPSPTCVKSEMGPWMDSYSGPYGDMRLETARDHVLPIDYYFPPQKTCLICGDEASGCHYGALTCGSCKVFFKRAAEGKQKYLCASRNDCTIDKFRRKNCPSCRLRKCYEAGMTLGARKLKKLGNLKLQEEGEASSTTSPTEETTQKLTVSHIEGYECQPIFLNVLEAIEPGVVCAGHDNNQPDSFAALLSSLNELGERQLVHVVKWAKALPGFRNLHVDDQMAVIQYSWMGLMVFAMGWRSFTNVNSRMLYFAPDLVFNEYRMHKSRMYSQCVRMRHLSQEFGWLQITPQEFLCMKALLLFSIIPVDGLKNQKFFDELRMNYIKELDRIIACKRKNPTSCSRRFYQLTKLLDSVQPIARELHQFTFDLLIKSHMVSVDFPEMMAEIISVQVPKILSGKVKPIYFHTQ

`C=C(C)C(=O)OCCC[Si](OC)(OC)OC`: the Potency entry in assay [1], in assay [2], in [3], in [4], in assay [5] and in assay [7] was “inactive” throughout. Moreover, the Potency result (in [8]; in assay [9]; in [10]; in [11]; in assay [12]; with Aromatase (Homo sapiens)) was “inactive” throughout. The result in assay [6] was inactive.
With `CCC(=O)O`, the Potency entry in assay [13], in assay [1], in assay [2], in [3], in [4] and in [14] was “inactive” each time. Besides, the Potency result in [7], in assay [8], in assay [9], in [10], in [11] and in [12] was “inactive” throughout. Besides, in the assay with Aromatase (Homo sapiens), the Potency result is “inactive”.
Consider `O=[N+]([O-])C(CO)(CO)CO`, for which the Potency result in [13], in assay [2], in [3], in [4], in assay [14] and in assay [7] was “inactive” in each case. Besides, the Potency result (in [8]; in [9]; in [10]; in [11]; in [12]; in the assay with Aromatase (Homo sapiens)) was “inactive” in each case. Besides, in assay [1], the Potency result is “inactive and 68.6 µM (active)”. Besides, the molecule was called inactive in assay [6].
As for `O=C(O)c1ccc([N+](=O)[O-])cc1`, the Potency entry in [13], in assay [1], in [2], in assay [3], in assay [4] and in assay [14] was “inactive” in each case. The Potency result (in assay [5]; in [8]; in assay [12]; in the assay with Aromatase (Homo sapiens)) was “inactive” each time. In addition, the call in [6] was inactive.
On to `CCCCCCCCCC(=O)O`, for which the Potency result in assay [13], in assay [1], in assay [4], in assay [14], in assay [8] and in [12] was “inactive” in each case. Further, the Potency entry with Aromatase (Homo sapiens) is “inactive”. Further, the Potency is 61.2 µM (active) and inactive in assay [15]; “inactive and 55 µM (active)” in [3]. Moreover, the outcome in assay [16], in assay [17], in [18], in [19] and in assay [6] was inactive.
For `CCCCC(CC)COC(C)=O` (centres undefined), the Potency result in assay [13], in [1], in [2], in assay [3], in [4] and in assay [14] was “inactive” in each case. For the same molecule, the Potency entry (in [8]; in [12]; with Aromatase (Homo sapiens)) was “inactive” throughout. In addition, the result in [6] was inactive.
In the case of `O=[N+]([O-])c1cc(N(CCO)CCO)ccc1NCCO`, the Potency entry in assay [13], in assay [3], in assay [7], in assay [8], in assay [9] and in [10] was “inactive” throughout. For the same molecule, the molecule was called inactive in [16], in [17], in [18] and in assay [6]. Also, the Potency was 61 µM (active) in assay [14] and 48.5 µM (active) in assay [12].
Take `CCCCCCCCCCC=CC1CC(=O)OC1=O` (centres undefined): the Potency result in [13], in assay [1], in [15], in assay [3], in [4] and in assay [14] was “inactive” each time. The Potency result in [8] and in [12] was “inactive” each time. Besides, the molecule was classed as inactive in [6].
On to `Oc1c(Cl)cc(Cl)c(Cl)c1Cl`, for which the Potency result (in [13]; in assay [4]; in assay [9]; in assay [12]; with Aromatase (Homo sapiens)) was “inactive” throughout. Besides, the Potency was 67.1 µM (active) in assay [1]; 47.5 µM (active) and 30.6 µM (active) in assay [5]; 34 µM [inconclusive] (active) in [7]; 53.8 µM (active) in assay [8]; “inactive and 68.6 µM (active)” in assay [11]. Moreover, in [6], the outcome was inactive.
Consider `C/C=C(C)/C=C/C=C(C)C`, for which the Potency entry in assay [13], in assay [3], in assay [4], in [14], in [8] and in [12] was “inactive” throughout. Also, the Potency result with Aromatase (Homo sapiens) is “inactive”. Moreover, the Potency in assay [1] was 61.1 µM (active); in [15], 54.5 µM (active). The molecule was called inactive in assay [6].
Regarding `NCCNCCNCCNCCN`, the Potency entry in assay [13], in assay [1], in [15], in [3], in assay [4] and in assay [14] was “inactive” throughout. Moreover, the Potency result (in [5]; in [8]; in assay [12]; with Aromatase (Homo sapiens)) was “inactive” throughout. For the same molecule, the molecule was called inactive in assay [16], in [17], in assay [18], in assay [19] and in [6].
As to `O=c1c(-c2ccc(O)cc2)coc2cc(O)ccc12`, the Potency entry in assay [13], in assay [2], in assay [3], in [4], in assay [7] and in [12] was “inactive” in each case. Also, the Potency entry in the assay with Aromatase (Homo sapiens) was “inactive”. The outcome in [18] and in assay [19] was inactive.
With `CC1COc2ccccc2N1C(=O)C(Cl)Cl` (centres undefined), the Potency entry in assay [13], in assay [3], in assay [7], in assay [8], in [10] and in assay [12] was “inactive” throughout. The Potency in [2] is 30.6 µM (active) and 24.3 µM (active); in assay [15], 61 µM (active) and 38.5 µM (active); in assay [14] it was 9.67 µM (active) and 19.3 µM (active); in assay [5], 8.62 µM (active) and 15.3 µM (active); in assay [9], 24.5 µM [inconclusive] (active); in assay [11] it was 30.6 µM (active) and 68.5 µM (active). The Potency with Aromatase (Homo sapiens) was 61 µM (active) and inactive. Further, the result in [6] was inactive.
As to `CCCCCCCCC`, the Potency result in assay [13], in [1], in assay [2], in assay [3], in assay [4] and in assay [14] was “inactive” throughout. Further, the Potency entry in [7], in assay [8], in [9], in [10], in [11] and in assay [12] was “inactive” throughout. Besides, the Potency entry in the assay with Aromatase (Homo sapiens) is “inactive”. Moreover, the molecule was called inactive in assay [6].
